High-throughput results from PubChem BioAssay.
TEAD-YAP inh: TEAD-YAP interaction inhibition | HEK-TIYL cells, TEAD-Gal4/YAP UAS-luciferase luminescence | inhibition, % at 9.12 µM | 640,000 tested, 1.4% active | AID 1259422; in the data active means inhibition above about 32%;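 further: 0% = median of test compound wells and 100% = reference inhibitor wells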
GPR151 activ: activators of human GPR151; activation, % at 11.2 µM; 650,000 tested, 1% active; AID 1508602; PathHunter beta-arrestin GPR151 cells, luminescence; in the data active means activation above about 4.9%;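 further: 0% = median of compound wells and 100% = cells with positive control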
Target sequence (Q8TDV0 whole entry, looked up): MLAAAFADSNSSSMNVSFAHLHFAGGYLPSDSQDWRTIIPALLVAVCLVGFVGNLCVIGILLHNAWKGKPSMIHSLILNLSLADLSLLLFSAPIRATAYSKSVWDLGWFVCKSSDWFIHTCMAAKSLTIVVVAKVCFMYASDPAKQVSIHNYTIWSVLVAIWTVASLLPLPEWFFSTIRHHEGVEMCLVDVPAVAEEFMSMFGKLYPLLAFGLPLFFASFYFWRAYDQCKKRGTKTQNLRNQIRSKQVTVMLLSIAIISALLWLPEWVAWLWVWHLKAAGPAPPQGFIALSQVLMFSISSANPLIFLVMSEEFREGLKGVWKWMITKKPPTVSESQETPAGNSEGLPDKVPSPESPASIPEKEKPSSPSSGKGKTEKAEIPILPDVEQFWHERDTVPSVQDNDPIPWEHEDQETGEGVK
MITF primary: human MITF inhibition, primary screen; O75030; AlphaScreen MITF homodimerization, bead proximity signal; inhibition, % at 2.6 µM; 650,000 tested, 0.91% active; in the data active means inhibition above about 50%;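 further: 0% = vehicle wells with protein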
FBW7 activator: human FBW7 E3 ligase activation, primary screen; AID 1259310; normalized activity (activation), % at 26.1 µM; 650,000 tested, 0.13% active; AlphaScreen FBW7–phospho-cyclin E peptide binding, activator screen; Q969H0; in the data active means normalized activity above about 1.9%;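 further: purified mutant Fbw7 with reduced substrate affinity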
MITF confirm: human MITF inhibition, confirmation; shares compounds with MITF primary; AlphaScreen MITF homodimerization, biotin/His-MITF beads; inhibition, % at 2.6 µM; 4,700 tested, 16% active;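 active means inhibition above a cutoff derived from the DMSO control wells, cut at about 28% in these data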;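 further: 0% = MITF dimer wells with DMSO only; inhibitors lower the bead chemiluminescence by keeping MITF from dimerizing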
AS interf ctr: counter-screen: compounds optically interfering with AlphaScreen; inhibition, % at 2.6 µM; AID 1259376; 4,700 tested, 7.6% active; LysRS AlphaScreen counterscreen, signal interference, triplicate; shares compounds with MITF primary;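 active means inhibition above a cutoff derived from the DMSO control wells, cut at about 30% in these data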
Active calls of the source: *; / = no result given. Compounds with a hit are over-represented: about 3.5% of the library has one in this group of screens.

SMILES	TEAD-YAP inh	GPR151 activ	MITF primary	FBW7 activator	MITF confirm	AS interf ctr
COc1cc(CN2CCN(Cc3ccco3)CC2)cc(OC)c1O	5	0	76*	0	3	9
c1ccc(Oc2cccc(CN3CCN(Cc4ccco4)CC3)c2)cc1	-4	-1	69*	0	7	4
Cc1ccc2nc(/N=C/c3cc([N+](=O)[O-])cc([N+](=O)[O-])c3O)sc2c1	21	-3	51*	0	-3	2
Fc1cccc(F)c1CN1CCOCC1	-1	0	7	0	/	/
O=C(COc1ccc(Cl)cc1)NNC(=O)c1ccc(=O)[nH]c1	-1	0	68*	0	-9	-7
CCCCNC(=O)CCCCCn1nnc2ccccc2c1=O	-5	0	73*	0	0	-1
Cc1cc(C)n2nc(SCC(=O)Nc3ccccc3C(C)(C)C)nc2n1	-10	-1	13	0	/	/
Cc1cc(C(C)(C)C)ccc1OCCn1ccnc1	1	-2	70*	0	4	15
CC(=NCc1ccc(Cl)cc1)C1=C(O)c2ccccc2C1=O	-2	0	9	0	/	/
O=C(CN1C(=O)c2cccc([N+](=O)[O-])c2C1=O)OCC(=O)c1ccccc1Cl	2	2	15	0	/	/
COc1ccccc1NC(=O)CCSCCC(=O)Nc1ccccc1OC	3	-1	-11	0	/	/
O=C(O)Cc1ccc(N=Cc2cccc([N+](=O)[O-])c2O)cc1	2	0	94*	0	-7	-6
Clc1ccccc1CN1CCN(c2ccccn2)CC1	1	-1	47	0	/	/
CCCOc1ccccc1N=c1ssc2c1-c1cc(OCC)ccc1NC2(C)C	-6	0	5	0	/	/
COc1cc2nc(/C=C/c3ccccc3F)n(-c3cccc(Cl)c3)c(=O)c2cc1OC	-12	-1	-10	0	/	/
Cc1ccc(C)c2c1CC(C)(C)NC2=S	0	-1	70*	0	8	15
COCCNC(=O)CCCCn1c(=S)[nH]c2c([nH]c3ccc(OC)cc32)c1=O	4	-1	52*	1	-8	41*
CCCCC/C=C/C=C1/C(=O)C=C[C@@H]1C/C=C\CCCC(=O)NCCCCCNC(=O)CCCCC1SC[C@@H]2NC(=O)N[C@H]12 (some centres undefined)	/	-1	124*	/	124*	101*
COc1cccc(CN2CCN(Cc3cccc(Oc4ccccc4)c3)CC2)c1OC	-7	0	74*	0	5	3
CCC(=O)c1ccccc1OCCCN1CCN(Cc2ccccc2)CC1	4	1	56*	0	4	20
O=[N+]([O-])c1cccc(CN2CCN(S(=O)(=O)c3ccc(F)cc3)CC2)c1	-6	0	57*	0	11	16
O=C(Nc1ccc(Nc2cc(-n3ccnc3)ncn2)cc1)C(c1ccccc1)c1ccccc1	28	1	21	0	/	/
COc1ccc([C@@H](C)NC(=O)C2CCN(c3nc(C)c4ccc(OC)cc4n3)CC2)cc1	7	-1	20	1	/	/
CSc1cccc(NC(=O)C2C3C=CC4(O3)C2C(=O)N(C2CCC(C)CC2)C4C(=O)NC2CCCCC2)c1 (centres undefined)	20	-1	6	0	/	/
Nc1nc(CC23CC4CC(CC(C4)C2)C3)cs1	7	1	-5	0	/	/
SMILES	TEAD-YAP inh	GPR151 activ	MITF primary	FBW7 activator	MITF confirm	AS interf ctr
Cc1cccc(CN2CCN(Cc3ccccc3C(F)(F)F)CC2)c1	4	-1	76*	0	1	3
Cc1cc2nc(Nc3ncc4c(n3)CC(c3ccco3)CC4=O)nc(C)c2cc1C (centres undefined)	0	-1	20	0	/	/
O=C(CCSc1nnc2ccccn12)Nc1ccc(F)cc1	-3	0	67*	0	11	-7
Nc1nc(Nc2ccc(N3CCOCC3)cc2)cc(-c2csc3ccccc23)n1	-32	-1	15	0	/	/
CCN(CC)CCNC(=O)C1CCN(Cc2ccccc2O)CC1	0	1	7	0	/	/
CCCCNCCOCCOc1c(C)cccc1Cl	11	4	46	0	/	/
O=C(CCC1CCN(C(=O)C2Cc3ccccc3O2)CC1)Nc1ccccc1 (centres undefined)	-21	-1	6	0	/	/
